Source: PubChem BioAssay
The list is not random: actives were taken first. Their share in the collection is about 5.3%.
ALR H2O2 inh = inhibitors of human ALR sulfhydryl oxidase, primary screen, biochemical, H2O2 detection, HRP-luminol luminescence, single point; inhibition, % (no concentration beside the values); AID 485317, 2010; hit rate 3.8% among 290,000; purified ALR, DTT oxidation; FAD-linked sulfhydryl oxidase ALR (Homo sapiens), P55789;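 active means mean replicate inhibition above about 79%, with every replicate also reaching it, limit read from the data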
Target sequence (P55789 whole entry, looked up): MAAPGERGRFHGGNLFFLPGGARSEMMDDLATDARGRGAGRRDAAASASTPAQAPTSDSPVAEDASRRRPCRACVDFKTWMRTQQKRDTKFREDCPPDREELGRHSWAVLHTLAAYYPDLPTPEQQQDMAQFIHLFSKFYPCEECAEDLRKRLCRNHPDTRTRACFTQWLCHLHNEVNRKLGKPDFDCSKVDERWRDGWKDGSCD
PfM18AAP inh = PfM18AAP inhibitors, malaria aminopeptidase, primary screen, biochemical, QFRET, recombinant enzyme; AID 1822, 2009; inhibition, % at 7.35 µM; H-Glu-NHMec fluorogenic cleavage; hit rate 1.2% among 290,000; M18 aspartyl aminopeptidase (Plasmodium falciparum 3D7);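 active means inhibition above the campaign mean inhibition over all tested compounds plus 3 SD, cut at about 28% in these data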;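 further: 0% = plate median of test compound wells and 100% = 2 mM ZnCl2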
SUMO Mot1 rescue = yeast Mot1-301 growth rescue at high temperature, primary screen, SUMOylation pathway inhibitor project, S. cerevisiae, ATP luminescence, 38.5C. S. cerevisiae Mot1-301 growth rescue; percent above DMSO median, 100 means doubled. growth rescue, % at 18.8 µM. hit rate 1% among 320,000. AID 2716, 2010;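 active means every valid replicate shows activation above 250% relative to neutral control wells; inactive means the rest, any valid replicate at or below 250%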;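 further: OY570 slx delta 5 strain wells were the positive control but not used for scaling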
HIF act = HIF pathway transcriptional activators, primary screen, cell-based, U2OS HRE-luciferase, luminescence; U2OS HRE-luciferase reporter; normalized: DMSO 0%, desferrioxamine 100%; hit rate 0.32% among 300,000; activation, % at 7.5 µM (by protocol);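 active means mean activation of at least 10% of the iron chelator positive control signal, with at least half of replicates also reaching 10%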
* hit, by the source's call; i = inactive; / = not tested or not shown.

SMILES | ALR H2O2 inh | PfM18AAP inh | SUMO Mot1 rescue | HIF act
CN(C)c1ccc(Nc2cc(Cl)ncn2)cc1 | 99.5* | -25.1 | 12.5 | -21.2
C=CCn1c(SCC(C)=O)nc2scc(-c3ccc(C)o3)c2c1=O | 96.2* | -43.5 | -7.3 | 1.0
O=C(O)COC(=O)C1C(c2ccccc2)C(C(=O)O)C1c1ccccc1 (centres undefined) | -8.2 | 4.5 | -17.6 | -0.2
Cc1ccc(C(=O)/C=C/NNC(=O)c2ccccc2O)cc1 | 7.5 | 6.9 | -12.3 | 1.0
Cc1csc(Nc2nc(N)c(C(=O)Nc3ccccc3)o2)n1 | 24.6 | -1.4 | 159.2 | -20.3
Cc1cccc(C(=O)Nc2scc(CC(C)C)c2C(=O)O)c1 | 96.4* | 1.9 | -3.4 | -0.2
CC(C)[C@H](NC(=O)c1ccco1)C(=O)OCc1cc(=O)n2c(n1)sc1ccccc12 | -1.3 | 3.4 | 11.6 | 20.2*
O=C(CCC(=O)c1cccs1)OCc1ccc([N+](=O)[O-])cc1 | / | / | 24.8 | /
COc1cc(NS(=O)(=O)c2ccc(NC(=O)COc3ccc(C)cc3C)cc2)nc(OC)n1 | / | 0.0 | / | 0.0
COc1cc(C(=O)NCc2nnc(SCC(=O)Nc3cc(C)cc(C)c3)o2)cc(OC)c1OC | 97.3* | -12.2 | 4.6 | -0.1
CCOC(=O)c1cc2sc(C)cc2n1CC(=O)NCCc1ccccc1 | -1.4 | -0.2 | 108.4 | 0.1
COc1ccc(Cc2c(O)nc(SCC(=O)c3ccc(OC)cc3)[nH]c2=O)cc1 | 98.2* | -2.0 | 4.4 | 0.1
Cc1ccc(NC(=O)c2cccs2)cc1 | -4.1 | 1.7 | 5.8 | 3.4
Cc1ccc2nsnc2c1S(=O)(=O)N1CCOCC1 | 98.5* | 0.5 | 0.2 | -0.4
COc1ccccc1NC(=O)CSCC(N)=O | 94.0* | -1.4 | -9.7 | -0.1
COc1cccc(/C=N/Nc2nn3cnnc3c3ccccc23)c1O | -4.9 | 30.9* | / | 2.2
O=S1(=O)CC2SC(=S)N(Cc3ccccc3)C2C1 (centres undefined) | -10.7 | 3.7 | 4.3 | 0.1
CCOC(=O)CSc1nc(C2CC2)cc(-c2ccc(Cl)cc2)c1C#N | -0.3 | -3.2 | 8.1 | -0.1
CC1CCCC/C1=N\NC(=S)Nc1cccnc1 (centres undefined) | 97.7* | 18.4 | -9.1 | 0.5
O=C(CSc1nc(=O)n(CCCN2CCOCC2)c2c1CCCC2)Nc1ccc(Cl)cc1 | 96.0* | / | -9.2 | 0.1
CC(C)(C)c1csc(NC(=O)c2ccccc2O)n1 | 80.7* | -9.2 | 1.0 | -0.6
O=C(NCc1ccccc1Cl)[C@@H]1CCCN1S(=O)(=O)c1ccc(Cl)cc1 | -4.0 | / | 47.0 | /
O=C(CCSc1ccc(Cl)cc1)NC12CC3CC(CC(C3)C1)C2 | -1.1 | 2.0 | -8.4 | 1.2
CC(=O)Nc1ccc(C(=O)CSc2nccc(=O)[nH]2)cc1 | 99.0* | -5.6 | 33.6 | 0.4
Cc1cc(NC(=O)COC(=O)CCNS(=O)(=O)c2ccccc2)n(-c2ccccc2)n1 | -0.5 | / | -6.8 | 0.0
SMILES | ALR H2O2 inh | PfM18AAP inh | SUMO Mot1 rescue | HIF act
O=C(COC(=O)Cc1ccsc1)Nc1ccc(Cl)cn1 | -0.6 | / | -17.3 | /
COc1ccc2c(c1)c(C(C)=O)c(C)n2C | / | -6.7 | 5.3 | 0.3
Nc1c(NCCN2CCCCC2)c2ccccc2oc1=O | 0.4 | 1.9 | 39.7 | 0.7
CCOC(=O)C1CCN(C(=O)CN(C)S(=O)(=O)c2ccc3c(c2)c(=O)n(C)c(=O)n3C)CC1 | 1.0 | -4.3 | 16.0 | 0.1
Oc1c(C(Nc2ccccn2)c2cccnc2)cc(Cl)c2cccnc12 (centres undefined) | -32.1 | -1.9 | 3.3 | -0.5
CSc1ncccc1C(=O)Nc1nc(C(C)(C)C)cs1 | -4.8 | 7.7 | -4.7 | 2.2
CCCCCCCCCS(=O)(=O)N/N=C/c1cccc([N+](=O)[O-])c1 | 4.3 | -4.8 | 130.1 | 70.5*
O=C(c1ccc(S(=O)(=O)N2CCCCC2)cc1)N1CCN=C1SCc1cccnc1 | / | 0.1 | / | /
CC1(C)Cc2nc3oc4c(=S)nc[nH]c4c3cc2CO1 | 96.3* | -9.6 | 9.2 | 5.0
COc1ccc(Sc2ccc(-c3nc4cnccn4c3NC3CCCCC3)cc2OC)cc1 | 2.1 | / | -5.9 | /
N#CCC(=O)Nc1ccc(C(=O)NCCc2c[nH]c3ccccc23)cc1 | 98.5* | 1.6 | 18.0 | 0.2
CC(Sc1ccc2c(c1)OCCO2)C(=O)Nc1ccc(N2CCOCC2)cc1 (centres undefined) | 99.0* | 7.8 | 97.8 | 1.8
COCCN(CCOC)S(=O)(=O)c1ccc(C(=O)Nc2ccc(S(=O)(=O)Nc3nccc(C)n3)cc2)cc1 | 90.0* | -1.8 | 13.0 | -0.3
CCCCc1ccc(-c2csc(/C(C#N)=C\c3ccco3)n2)cc1 | 84.0* | 5.8 | 5.2 | 0.4
Cc1cc(C2(c3ccc(O)c(C)c3)OC(=O)c3ccccc32)ccc1O | 77.3* | -4.1 | -13.4 | -0.4
CCn1ncc(C2=NOC(C(=O)NCc3ccccc3)C2)c1C (centres undefined) | -31.3 | -6.6 | 1.9 | 0.4
CCC(O)CC(C(=O)NNc1ccccc1)C(=O)NNc1ccccc1 (centres undefined) | 98.6* | 10.1 | 268.5* | -0.1
COc1ccc(CC(=O)NC2CC2)cc1OC | / | -6.7 | 35.0 | 0.9
Cc1nn(-c2nnc(C)c(=O)[nH]2)c(C)c1SCC(=O)Nc1ccc(C(C)C)cc1 | 97.6* | -0.1 | -12.4 | -0.4
C/C(=N\Nc1nc(C)cc(-c2ccccc2)n1)c1ccc(O)cc1 | 96.1* | 5.5 | 8.7 | -0.8
CCCCn1c(CCC(=O)O)ccc1-c1cccs1 | 93.4* | -11.4 | 1.2 | 0.1
C=CCC[C@H](Cc1ccc(F)cc1)C(=O)OC[C@@H](C)NC(=O)[C@H](CC=C)CC(=O)NCCO | 0.9 | / | -11.7 | /
c1ccc(NC2=NCCN2CCCC2CCCC2)cc1 | / | / | 145.4 | /
CCC(=O)NC(c1cccs1)c1cc([N+](=O)[O-])c2cccnc2c1O (centres undefined) | / | 7.5 | 60.4 | 5.8
CCn1c(NCc2ccc(N(C)C)cc2)nc2ccccc21 | 49.9 | -0.5 | 149.9 | 1.1
SMILES | ALR H2O2 inh | PfM18AAP inh | SUMO Mot1 rescue | HIF act
COc1ccc(S(=O)(=O)Cc2ccc(C(=O)N3CCN(c4ccc(Cl)cc4)CC3)o2)cc1 | 85.5* | -2.0 | -4.5 | /
O=C(NCCCCc1ccccc1)Nc1ccc(F)cc1F | 1.3 | -2.2 | -20.7 | 0.9
CC1CN(C(=O)COC(=O)c2ccc(NC(=O)CC#N)cc2)CC(C)O1 (centres undefined) | 98.6* | 6.7 | 17.5 | -1.1
Cc1ccc2nc(-c3cccc(S(=O)(=O)N4CCCC4)c3)cn2c1 | 9.5 | 0.1 | 10.2 | 2.8
CC(/C=N/NC(=S)Nc1cccc(S(=O)(=O)N(C)C)c1)c1ccccc1 (centres undefined) | -0.6 | 32.8* | 27.2 | 0.0
Nc1cccc(-c2cn3cc(C(F)(F)F)cc(Cl)c3n2)c1 | 98.9* | 3.0 | -4.6 | 1.4
O=C1C=C(c2ccc(Cl)nc2)C[C@@H](c2ccc3c(c2)OCO3)C1 | -0.1 | / | 22.2 | /
CC(=O)NC(C)c1cc(F)c2cccnc2c1O (centres undefined) | -14.4 | / | 2.9 | /
